# TDP1 cell noCPT = qHTS for Inhibitors of human tyrosyl-DNA phosphodiesterase 1 (TDP1): qHTS in cells in absence of CPT. DT40 Tdp1-/- hTDP1 cells, no CPT, ATP luminescence, 48 h. Potency, µM (highest dose often 46.2 µM), without a hit: at the highest dose activity change, negative = growth inhibition, usual class: inhibitors. actives 15% (n = 420,000); further: nearly all actives have a fitted effect of over 55% in size
#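 Seeded 400 DT40-hTDP1 cells/well (vehicle DMSO, no 20 nM CPT); pinned compounds; ≥48 hr at 37 °C; CellTiter-Glo luminescence as viability measure.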
# RORg inh = inhibitors of mouse ROR gamma transcriptional activity | P51450 | actives 5.4% (n = 310,000) | Drosophila S2 Gal4-RORgamma UAS-luciferase reporter, 20 h | Potency, µM (top dose mostly 53.6 µM), for inactives: at the highest dose activity change, negative = inhibition, actives largely listed as inhibitors; further: nearly all actives have a fitted effect of over 60% in size
# Target sequence (P51450 whole entry, looked up, the tested form may be a part): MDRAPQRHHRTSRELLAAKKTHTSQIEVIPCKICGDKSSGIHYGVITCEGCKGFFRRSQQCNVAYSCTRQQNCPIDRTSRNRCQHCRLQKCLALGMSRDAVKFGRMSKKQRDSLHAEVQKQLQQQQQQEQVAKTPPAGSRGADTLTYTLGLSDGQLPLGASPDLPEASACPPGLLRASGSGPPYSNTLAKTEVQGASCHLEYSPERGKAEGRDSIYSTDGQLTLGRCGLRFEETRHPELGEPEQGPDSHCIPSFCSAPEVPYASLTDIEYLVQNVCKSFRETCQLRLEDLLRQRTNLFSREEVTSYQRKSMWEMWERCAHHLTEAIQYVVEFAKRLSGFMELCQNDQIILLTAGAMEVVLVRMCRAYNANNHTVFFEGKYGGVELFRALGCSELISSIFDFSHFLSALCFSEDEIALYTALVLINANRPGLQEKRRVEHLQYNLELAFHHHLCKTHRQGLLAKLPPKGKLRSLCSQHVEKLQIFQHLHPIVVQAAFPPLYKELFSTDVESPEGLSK
#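 Stably transfected Drosophila Schneider cells are the test system, with ROR gamma fused to Gal4 and luciferase under UAS control; luminescence is read after 20 hr of 700 uM copper sulfate induction at ambient temperature.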
# ELG1 repair inh = ELG1-dependent DNA repair inhibition. HEK293T ELG1-luciferase reporter, luminescence, 16 h; DNA damage induced by 5-fluorouridine. Potency, µM (highest dose often 46.1 µM), for the others: at the top dose activity change, negative = inhibition, usual class: inhibitors. actives 2.3% (n = 330,000). AID 504467; further: nearly all actives have a fitted effect of over 55% in size
#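 5-Fluorouridine DNA damage + compound/DMSO, 2,000 cells/well, 16 h, 37 °C/5% CO2. ONE-Glo, 30 min RT, luminescence. Readout = decrease in reporter signal.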
# TDP1 cell CPT = growth inhibition of DT40 Tdp1-/-;hTDP1 cells with camptothecin (screen for TDP1 inhibitors); Potency, µM (top dose mostly 46.2 µM), for the others: at the top dose activity change, negative = growth inhibition, usual class: inhibitors; AID 686979; chicken DT40 Tdp1-/-;hTDP1 cells + 20 nM CPT, ATP luminescence, 48 h; actives 12% (n = 420,000); further: nearly all actives have a fitted effect of over 55% in size
#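 Chicken DT40 Tdp1-/- cells complemented with human TDP1, 400 cells/well, exposed to compounds plus 20 nM camptothecin for at least 48 h at 37 C; viability read as ATP content by CellTiter-Glo luminescence.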
# 12-LOX inh = inhibitors of human 12S-lipoxygenase ALOX12; purified 12hLO, xylenol orange hydroperoxide absorbance; Potency, µM (series often up to 108 µM), for inactives: top-dose activity change, negative = inhibition, actives largely listed as inhibitors; actives 1.1% (n = 580,000); AID 1671190
#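 Hydroperoxide product was detected by ferrous iron/xylenol orange as the 573 to 405 nm absorbance ratio. Arachidonic acid at 40 uM (final) was turned over for 30 min at room temperature by 150 nM human 12hLO, pH 7.0 Hepes buffer, after 15 min compound preincubation.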
# VP16 counter = inhibits Gal4-VP16 luciferase reporter, ROR gamma counter-screen | Drosophila S2 Gal4-VP16 UAS-luciferase, luminescence, 20 h | Potency, µM (series often up to 53.6 µM), inactives show at the highest dose activity, negative = inhibition, usual class: inhibitors | actives 3.5% (n = 310,000);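 further: Gal4-VP16 expression switched on by copper sulfate through the metallothionein promoter; nearly all actives have a fitted effect of over 50% in size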
# Active calls of the source: *; ? = inconclusive; . = no result shown; [ ] = another dose, or the depositor's remark. Sampled rows, rich in hits. Any-hit rate of the full collection: about 15%. The call rests on the fitted dose curve; in most records, active means well fitted curve in the direction sought with a large enough effect; inconclusive means small, poorly fitted or top-dose-only effect, or another doubt; inactive means no such curve, though single readings can be large; an effect the other way counts as inactive or inconclusive. On the % scale 0 is the no-effect control and ±100 the full control effect; potency means the concentration at half of the fitted maximal effect.
SMILES,TDP1 cell noCPT,RORg inh,ELG1 repair inh,TDP1 cell CPT,12-LOX inh,VP16 counter
CCOc1ccccc1N1C(=O)NC(=O)/C(=C/c2ccc3c4c(cccc24)CC3)C1=O,?,-13%,8%,?,-105%,-1%
C=C1C[C@H]2[C@H]3CCC(=O)[C@@]3(C)CC[C@@H]2[C@@]2(C)C=CC(=O)C=C12,.,.,.,.,0%[57.4 µM],.
CC(=O)Nc1ccc(C2CN(C)CC2C(=O)c2ccc(Cl)cc2)cc1 (stereo unspecified),0%,12%,-5%,3%,?,13%[10 µM]
CC(=O)OC1(c2ccccc2)CCN(CCc2ccccc2)CC1,22µM*,.,.,?,.,.
CCC(C)NC(=O)c1c(N)n(CC2CCCO2)c2nc3ccccc3nc12 (stereo unspecified),-29%,13%[10 µM],21µM*,-14%,?,-15%
COCCCNC(=O)c1c(NC(=O)c2ccccc2Cl)n(Cc2ccccc2)c2nc3ccccc3nc12,-14%,-40%,-21%,-5%,-4%,-7%
CS(=O)(=O)NC[C@H]1C[C@@H]2CCN1C[C@@H]2CN1CCCCC1,.,.,.,.,23%[176 µM],.
CC1=NN(c2ccccc2)C(=O)C1/C=C1\C(=O)NC(=O)N(c2cc(C)cc(C)c2)C1=O (stereo unspecified),?,3%,10%,-13%,?,-8%
COCc1nnc2n1CCC(NC(=O)c1nn(C)c3ccccc13)CC2 (stereo unspecified),.,.,.,.,45%,.
OC[C@@H](O)[C@H]1O[C@@H]2O[C@@H](C(Cl)(Cl)Cl)O[C@@H]2[C@H]1O,-23%,.,.,0%,.,.
CN(C[C@H](Cc1ccccc1)N(C[C@H](Cc1ccccc1)N(CCC(C)(C)C)N=O)N=O)N=O,?,?,3%,18µM*,4%,-13%
CCN(CC)c1ccc(/C=C2/C(=O)NC(=O)N(CC3CCCO3)C2=O)cc1 (stereo unspecified),-27%,8%,11%,-24%,-32%,-7%
CSc1ccccc1C(=O)C1CCCN(Cc2ccccn2)C1 (stereo unspecified),?,11µM*,4%,3%,0%,-23%
c1cncc(C2=NOC3(CCCN(CC4CCCCC4)C3)C2)c1 (stereo unspecified),.,.,.,.,3%[6.33 µM],.
CCCS(=O)(=O)NC[C@H]1C[C@@H]2CCN1C[C@@H]2c1cc(C2CCCCC2)nn1C,.,.,.,.,42%[176 µM],.
CCN1CCN(C(=O)Cc2ccc(Nc3ncc(F)c(Nc4ccc(C(=O)Nc5ccccc5Cl)cc4)n3)cc2)CC1,.,.,.,.,3.9µM*,.
CSCC(=O)Nc1ccc2n(c1=O)C[C@H]1C[C@@H]2CN(C(=O)c2ccccc2)C1,.,.,.,.,11%[176 µM],.
CC(=O)Nc1ccc(OC[C@](C)(O)C(=O)Nc2ccc([N+](=O)[O-])c(C(F)(F)F)c2)cc1,.,.,.,.,-18%[57.4 µM],.
CCC(C)n1c(O)c(/C=N/N2CCOCC2)c(=O)[nH]c1=S (stereo unspecified),-91%,-35%,0%,23µM*,-8%,1%
Cn1c(=O)cc(OCCCC(=O)N2CCC3(CC2)OCCO3)c2ccccc21,-12%,?,?,-4%,7%,7%
Cc1cccc2sc(NC(=O)c3cccn(Cc4ccccc4)c3=O)nc12,13µM*,.,.,?,?,.
CC(=O)Nc1ccc(S(=O)(=O)NC[C@H]2C[C@@H]3CCN2C[C@@H]3c2cc(C3CCCC3)nn2C)cc1,.,.,.,.,35%,.
N#Cc1ccccc1NC(=O)c1cccn(Cc2ccccc2)c1=O,15µM*,.,.,18µM*,-22%,.
C=C[C@H]1CN2CC[C@H]1C[C@@H]2CNC(=O)Nc1cccc(C#N)c1,.,.,.,.,18%[176 µM],.
c1cncc(C2=NOC3(CCN(C4COC4)CC3)C2)c1,.,.,.,.,3%[12.5 µM],.
SMILES,TDP1 cell noCPT,RORg inh,ELG1 repair inh,TDP1 cell CPT,12-LOX inh,VP16 counter
CC(C)(C)c1ccc(OCC(=O)N2CCN(Cc3nc(N)c4ccccc4n3)CC2)cc1,.,.,.,.,-1%,.
O=C1NCCCCCCN[C@H]2CCC[C@@H]12,.,.,.,.,21%,.
COc1cc(C(=O)NC(=S)N2C[C@H]3C[C@H](C2)c2cccc(=O)n2C3)cc(OC)c1OC,-29%,-42%,-5%,-1%,?,-5%
O=C(Cc1ccc(S(=O)(=O)N2CCCC2)s1)N1CCN(c2ccc(F)cc2)CC1,?,24%,?,?,-12%,0%
Cc1cccc(CNCCc2c[nH]c3ccccc23)c1,13µM*,-35%,9%,16µM*,45%,-9%
CCC(CC)c1cc([C@H]2CN3CC[C@H]2C[C@@H]3CNC(=O)Nc2cccc(C#N)c2)nc(-c2ccncc2)n1,.,.,.,.,33%,.
COC(=O)C1=C(c2cc3ccccc3s2)C[C@@H]2CC[C@H]1N2C(=O)N1CCC(C)CC1,2.6µM*,.,.,5.2µM*,-29%,.
CC/C=C/CC(=O)N[C@@H](c1ccccc1)[C@@H](O)C(=O)O[C@H]1C[C@@]2(O)[C@@H](OC(=O)c3ccccc3)C3[C@](C)(C(=O)[C@H](OC(C)=O)C(=C1C)C2(C)C)[C@@H](O)C[C@H]1OC[C@@]31OC(C)=O (stereo partly specified),0.18µM*,?,?,0.021µM*,-2%,-21%
CCN(CC)P(=S)(c1c(C)nc2ccccn12)c1c(C)nc2ccccn12,?,?,-14%,26µM*,-27%,-9%
CCN1CCN(c2ccc(N)cc2C)CC1,13µM*,8%,6%,12µM*,-24%,-14%
CCCN1C2CCCC1CC(NC(C)=O)C2 (stereo unspecified),-5%,23%,13%,7%,0%,-3%
COc1ccc(-c2cc([C@H]3CN4CC[C@H]3C[C@@H]4CNC(=O)C3CC3)nc(C)n2)cc1OC,.,.,.,.,35%,.
Cc1c(C=O)c2ccccc2n1Cc1ccccc1,-26%,-22%,-2%,-5%,0%,-4%
COC(=O)C1=C(c2cccc(OCc3ccccc3)c2)C[C@@H]2CC[C@H]1N2C(=O)NC1CCN(Cc2ccccc2)CC1,6.5µM*,.,-7%,6.5µM*,-23%,.
Oc1ccc2c3c1OC1c4[nH]c5ccccc5c4C[C@@]4(O)C(C2)N(CC2CC2)CC[C@]314 (stereo partly specified),?,.,13%,?,-17%,.
C[C@@H](CO)NC(=O)[C@@H]1C=C2c3cccc4[nH]cc(c34)C[C@H]2N(C)C1,?,-20%,.,?,.,5%
CN1CCCN(C(=O)COc2cccc(C(F)(F)F)c2)CC1,19%,-32%,6%,-4%,-8%,-5%
COC(=O)C1=C(C(=O)OC)C2OC1c1cc3ccccc3cc12,0.73µM*,.,.,0.46µM*,-8%,.
CC(=O)O[C@@]12CO[C@@H]1C[C@H](OC1OCC(O)C(O)C1O)[C@@]1(C)C(=O)[C@H](O)C3=C(C)[C@@H](OC(=O)[C@H](O)[C@@H](NC(=O)c4ccccc4)c4ccccc4)C[C@@](O)([C@@H](OC(=O)c4ccccc4)C12)C3(C)C (stereo partly specified),1µM*,9%,-22%,1.2µM*,16%,-20%
Clc1ccc(C(Cn2ccnc2)OCc2csc3c(Cl)cccc23)c(Cl)c1 (stereo unspecified),13µM*,.,?,23µM*,-24%,.

# Source: PubChem BioAssay (National Center for Advancing Translational Sciences (NCATS))
